Assay results published in PubChem BioAssay AID2107 (National Center for Advancing Translational Sciences (NCATS), 2009).
Among all 240,000 compounds or so, about 20 (0.008%) were called active. Roughly 1% stayed inconclusive and do not appear here. Calls follow the shape of the dose curve; as a rule, active = well fitted inhibition curve with a large enough effect; inconclusive = small, poorly fitted or top-dose-only effect, or effect the other way; inactive = flat fitted curve, though single readings scatter. A selection follows. Peptide text beside a SMILES is read from it.

Target: Alpha-galactosidase A (Homo sapiens) (UniProt P06280)
Assay: qHTS Assay for Inhibitors and Activators of Human alpha-Galactosidase From Spleen Homogenate;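 also: 0% = enzyme with vehicle and -100% = no enzyme basal signal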
Settings: 4MU-alpha-Gal fluorescence, 40 min; series mostly up to 80 µM
Description: NIH Chemical Genomics Center [NCGC] NIH Molecular Libraries Probe Production Centers Network [MLPCN] MLPCN Grant: R03 MH084842-01 Assay Submitter (PI): Wei Zheng NCGC Assay Overview: Alpha-galactosidase is a homodimeric glycoprotein that hydrolyzes the terminal alpha-galactosyl moieties from glycolipids and glycoproteins. Deficiency of this enzyme results in Fabry Disease with progressive accumulation of globotriaosylceramide and other glycosphingolipids in vascular endothelial cells that causes renal failure, myocardial infarction and stroke, and premature death in patients. It has been reported that the improper folding and trafficking of alpha-galactosidase resulting from genetic mutations may account for a significant number of Fabry patients. […] We optimized this alpha-galactosidase assay in 1536-well plate format for identification of novel small molecule inhibitors or activators with structures other than the sugar analogs in order to develop new pharmacological chaperones. In particular, this assay is directed towards discovering compounds active in more natural setting, tissue homogenate, that may have been missed by screens of the purified enzyme under more stringent conditions.
NCGC Assay Protocol Summary: This is a fluorogenic enzyme assay with 4-methylumbelliferyl-alpha-D-galactopyranoside as the substrate and human spleen homogenate containing alpha-galactosidase as the enzyme preparation. Upon hydrolysis of this fluorogenic substrate, the resulting product, 4-methylumbelliferone (which excites at 365 nm and emits at 440 nm) can be detected by a fluorescence plate reader. Data were normalized to the controls for basal activity (without enzyme) and 100% activity (with enzyme). The AC50 values were determined from concentration-response data modeled with the standard Hill equation. Assay buffer: 50 mM citric acid (titrated with potassium phosphate to pH 5.0), 0.01% Tween-20 (pH 5.0 is an optimal condition for this enzyme assay) 1536-well assay protocol for the alpha-galactosidase from human spleen homogenate: (1) Add 2 ul/well spleen homogenate (1 ug) (2) Add 23 nL compounds in DMSO solution. The final titration was 0.5 nM to 58 uM. (3) Add 2 ul of substrate (1 mM final) (4) Incubate at 37C for 40 min (5) Add 2 ul stop solution (1M NaOH and 1M Glycine mixture, pH 10) (6) Detect the assay plate in a ViewLux plate reader (PerkinElmer) with Ex=365 nm and Em=440nm. Keywords: Alpha-galactosidase, Fabry Disease, pharmacological chaperone, chaperone therapy, high throughput screening, alpha- galactosidase inhibitor, MLSMR, MLSCN, NIH Roadmap, qHTS and NCGC

Alpha-galactosidase A (Homo sapiens), sequence (P06280 32-429 limits assumed): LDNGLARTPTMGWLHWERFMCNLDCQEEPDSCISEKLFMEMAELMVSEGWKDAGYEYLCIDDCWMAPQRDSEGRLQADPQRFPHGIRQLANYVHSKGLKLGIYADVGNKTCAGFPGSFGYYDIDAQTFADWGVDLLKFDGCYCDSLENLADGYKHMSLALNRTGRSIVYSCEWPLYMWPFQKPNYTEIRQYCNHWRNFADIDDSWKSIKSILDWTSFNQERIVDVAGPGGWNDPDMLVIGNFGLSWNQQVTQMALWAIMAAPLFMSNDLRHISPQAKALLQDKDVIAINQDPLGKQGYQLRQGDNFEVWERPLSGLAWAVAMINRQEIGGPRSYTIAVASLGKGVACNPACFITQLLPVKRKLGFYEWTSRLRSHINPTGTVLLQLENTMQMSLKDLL

Activity change, negative = inhibition, inactive:
CCn1c(SCC(=O)N/N=C/c2ccncc2)nc2ccccc21
Cc1ccc(Br)cc1
COc1ccc(C(=O)C2CCCN(C(=O)c3cnsn3)C2)c(C)c1 (stereo not given)
CC(C)(C)c1ccc(OC2=CS(=O)(=O)c3ccccc32)cc1
CCn1cc(C(=O)NCCCN2CCCCCC2)c(=O)c2cc(S(=O)(=O)N3CCc4ccccc4C3)ccc21
Cc1ccc(C)c(NS(=O)(=O)c2cc(Br)cnc2N)c1
CCN(CC)/[N+]([O-])=N/Oc1cc(O/[N+]([O-])=N/N2CCCC2CO)c([N+](=O)[O-])cc1[N+](=O)[O-] (stereo not given)
CCn1c(NC(=O)c2nn(C)cc2Br)nc2ccccc21
O=C(/C=C/Sc1ncn[nH]1)c1ccc(Cl)cc1
Cc1cc(C)nc(SC(C)C(=O)N/N=C/c2cccs2)n1 (stereo not given)
CCN(CC)CCN1C(=O)C(=O)/C(=C(/O)c2cnn(-c3ccccc3)c2C)C1c1cccs1 (stereo not given)
Cc1cc(F)ccc1S(=O)(=O)N1CCCOC1CNC(=O)C(=O)NCCC1=CCCCC1 (stereo not given)
CN(Cc1nc2ccc(F)cc2[nH]1)Cc1nc(CC2CC2)no1
COc1ccc(C(CCN2CCOCC2)c2c(OC)cc(OC)c3c2OC(=O)CC3c2ccc(OC)cc2)cc1 (stereo not given)
O=C1C2C(c3ccccc3)CC=CC2C(c2ccoc2)N1Cc1ccccc1 (stereo not given)
O=C1C[C@@H](c2ccc3ccccc3c2)N1S(=O)(=O)c1ccccc1[N+](=O)[O-]
Cc1onc(-c2c(Cl)cccc2Cl)c1C(=O)NNC(=O)c1c(-c2c(Cl)cccc2Cl)noc1C
COc1ccc(C(=O)C[n+]2ccc(N)c(C)c2C)cc1
CCN(C(=O)COC(=O)c1cc(NS(=O)(=O)c2ccc(Cl)c([N+](=O)[O-])c2)ccc1O)C1CCCCC1
Cc1ccc(-c2nn(-c3ccccc3)cc2C(=O)Nc2cccc(S(=O)(=O)N3CCOCC3)c2)cc1
CCc1nc(C)cn1S(=O)(=O)c1cc([N+](=O)[O-])ccc1Cl
COc1ccc(CN2CCC(c3nc4ccc(Cl)cc4[nH]3)CC2)cc1
O=C(COc1ccc(NC(=O)c2ccccc2[N+](=O)[O-])cc1)c1ccc(F)cc1
C=C1CCN(C(CC(C)C)C(=O)N2CCOCC2)S(=O)(=O)c2ccccc21 (stereo not given)
CC(C)C[C@@H](N)c1nnc(SCC(=O)c2ccc(Cl)cc2)o1
Fc1ccc(Cl)cc1-c1nc(Nc2ccncc2)c2nccnc2n1
Cc1scc(C(=O)NNC(=S)NCc2ccccc2)c1C
Cc1cccc(-[n+]2c(-c3cccc(Br)c3)[nH]c3nc4ccccc4nc32)c1
O=[N+]([O-])c1ccccc1S(=O)(=O)Nc1cccc2cccnc12
C=C1CCN(Cc2ccc(OC)cc2)S(=O)(=O)c2ccccc21
COc1cc(OC)c2c(c1C(CCN1CCCCC1)c1ccc(N(C)C)cc1)OC(=O)CC2c1ccc(N(C)C)cc1 (stereo not given)
CCN(CC)S(=O)(=O)c1ccc(N(C)Cc2ccc(C(F)(F)F)cc2)nc1
CCOc1ccc(NC(=O)CN(C)CC(=O)Nc2cccc(Cl)c2C)cc1OCC
Cc1cccc(NC(=S)Nc2ccc3cn[nH]c3c2)c1
O=C(CCl)N(Cc1cccc([N+](=O)[O-])c1)c1cccc(Cl)c1
CCCCc1nn(-c2ccccc2C(F)(F)F)c(=O)n1Cc1ccc(-c2ccccc2S(=O)(=O)NC(=O)c2sccc2C)cc1
CCCCC/C=C/C=C/C=O
CC(Sc1nnc2c(n1)C1CCC2(C)C1(C)C)C(=O)Nc1ccccc1 (stereo not given)
CO[C@@]12[C@@H](COC(N)=O)C3=C(C(=O)C(C)=C(N)C3=O)N1C[C@@H]1N[C@@H]12
O=C1CN(Cc2ccccc2)S(=O)(=O)c2ccccc21
CCOC(=O)Cn1c(=O)sc2cccc(Cl)c21
Cc1nc2c(C(=O)NCc3cccs3)cnn2c(C)c1Cc1ccc(F)cc1
Cc1ccc(OCC(=O)Nc2ccccc2Sc2ccc(Cl)cc2)c([N+](=O)[O-])n1
Cc1cc2oc(=O)cc(-c3ccccc3)c2c(C)c1-c1ccc(OC(F)(F)F)cc1
H-EHIPA-OH
O=C(NC1CCN(Cc2ccccc2)CC1)c1ccc(Oc2cc(Cl)cc(Cl)c2)o1
Cc1ccc(CNC(=O)C2(C(F)(F)F)C/C(=C\Cc3ccccc3)CCCO2)o1 (stereo not given)
CCCC[C@@H]1C[C@H]1C(NC(=O)c1ccco1)c1ccc(C(=O)OC)cc1 (stereo not given in full)
CCCN1CCC(=O)N(C(CSc2ccc(OC)cc2)Cc2ccccc2)CC1 (stereo not given)
COc1ccc(C2/C=C\CN(C(=O)c3ccc(C)cc3)C(Cc3ccccc3)C(=O)N2Cc2ccc(F)cc2)cc1 (stereo not given)
c1ccc2c(Nc3ccncc3)nc(-c3ccc4c(c3)OCO4)nc2c1
COc1ccc(-c2ccc(OC)c(C3C4C=CCC(C)C4C(=O)N3Cc3ccccc3)c2)cc1C (stereo not given)
S=C(NCCc1ccccc1)NCc1ccccc1Cl
C=CCN(C(=O)c1cc(C)cc(C)c1)C1(C(=O)Nc2ccccc2)CCN(C(C)C)CC1
CCCCCOc1ccc(/C=C/C(=O)NCCc2nc3ccccc3[nH]2)cc1OC
O=C(O)C1CC=CC2CCN(C3CCCCC3)C(=O)C21 (stereo not given)
CCOc1cc(-c2conc2N)cc(OCC)c1OCC
CC1(OC(=O)c2ccc(Cl)nc2)C(=O)Cc2cc(-c3ccsc3)ncc2C1=O (stereo not given) 4.14% [at 17.5 µM]
O=C(O)CCc1nc2cc(Cl)ccc2n(Cc2ccccc2)c1=O
Cc1ccc(S(=O)(=O)c2nc(NCCCn3ccnc3)sc2Cl)cc1
COc1cccc2sc(N(CCCN(C)C)C(=O)C(c3ccccc3)c3ccccc3)nc12
CC(=O)OCCC(C)C
CN(C)CCOCCOc1ccc(Cl)c2ccccc12
COC(=O)CCc1ccccc1S(=O)(=O)N(CCC(=O)OC)Cc1ccccc1
CC(C)C(NS(=O)(=O)c1ccc(-c2ccc(Br)cc2)cc1)C(=O)O (stereo not given)
CCn1c2ccccc2c2cc(NC(=O)Nc3ccc([N+](=O)[O-])cc3C)ccc21
COc1ccc(NC(=O)CSc2nnc(-c3ccccc3F)n2C2CC2)cc1S(N)(=O)=O
Cc1cc(C(=O)COc2ccccc2[N+](=O)[O-])c(C)n1-c1cccc(S(=O)(=O)N2CCOCC2)c1
Oc1ccc(-c2c(-c3ccccc3)nn3c(C(F)(F)F)cc(C(F)(F)F)nc23)cc1
CCCn1c(C)nc2c(NCCCCN(CC)CC)nc(C)nc21
COc1ccc(C2=Nn3c(nnc3-c3ccccc3O)SC2)cc1
O=C(Cc1coc2ccc3ccccc3c12)NCc1cccs1
O=C(CSC(=S)N1CCCCC1)c1c(F)cccc1F
O=c1c([N+](=O)[O-])cccn1Cc1ccc(F)cc1Cl
CCc1nnc(NC(=O)C2CC(=O)N(c3ccc4c(c3)OCCO4)C2)s1 (stereo not given)
CCOC(=O)N1CCN(C(=O)c2ccccc2N(Cc2ccccc2)S(=O)(=O)c2ccc(OC)cc2)CC1
O=S(O)S(=O)(=O)O
COc1c(O)c2c(=O)cc(OC)c3c4c(OC)cc(=O)c5c(O)c(OC)c6c(c(c1C[C@@](C)(O)[C@H]6C(C)=O)c23)c54
NC(=O)C1(C(N)=O)OC1c1ccc(Cl)cc1Cl (stereo not given)
C/C(=N/N1CCN(Cc2cccc3ccccc23)CC1)c1cccnc1
COc1ccc(N(C(=O)c2ccc(C)cc2)S(=O)(=O)c2cccs2)cc1
C[C@H]1CC[C@H](C(=O)O)N[C@@H]1c1ccc(C#Cc2ccccc2)cc1 7.47% [at 17.5 µM]
COc1ccc(-c2cn3ccc(C)cc3n2)cc1
CCN(CC)CCOCCOc1ccc(Cl)c2ccccc12
Cc1noc(C)c1-c1ccc2ncnc(NC(C)c3ccco3)c2c1 (stereo not given)
Nc1ncnc2c1ncn2C1CC(O)C(CO)O1 (stereo not given)
O=C(Nc1ccc2c(c1)OCO2)c1sc2cc(Cl)ccc2c1Cl
C/C(=N\NC(=O)c1ccc(C)cc1)C1C(=O)c2ccccc2C1=O
COc1ccccc1N1CCN(C(=O)c2ccc(Cl)c(S(=O)(=O)N3CCCC3)c2)CC1
CCOC(OCC)OCC
Cc1ccc(C)c2[nH]c(=O)c(CN(Cc3cccnc3)C(=S)NCc3ccco3)cc12
Cc1ccc(CNC(=O)C2(C(F)(F)F)C/C(=C\CCO)CCCO2)o1 (stereo not given)
COc1cccc(NC(=O)CC2C(=O)NCCN2C(=S)Nc2ccc(F)cc2)c1 (stereo not given)
Cc1ccc(SCC(CC(C)C)N2CCN(CCc3ccccc3)CCC2=O)cc1 (stereo not given)
COC(=O)c1sc(=S)n(-c2ccc(Cl)cc2)c1C
COC(=O)c1ccc([C@@H](O)[C@H](C)C(=O)CC(=O)OC(C)(C)C)cc1
C[C@@H](O)[C@@H]1NC(=O)[C@H](CCCCN)NC(=O)[C@H](Cc2c[nH]c3ccccc23)NC(=O)[C@H](Cc2ccccc2)NC(=O)[C@H](Cc2ccccc2)NC(=O)[C@H](CC(N)=O)NC(=O)[C@H](CCCCN)NC(=O)[C@@H](NC(=O)[C@@H]2CCCN2)CSSC[C@@H](C(=O)N[C@@H](CCCCN)C(=O)O)NC(=O)[C@H](CO)NC(=O)[C@H](CO)NC(=O)[C@H](Cc2ccccc2)NC1=O (HELM PEPTIDE1{P.C.K.N.F.F.W.K.T.F.S.S.C.K}$PEPTIDE1,PEPTIDE1,2:R3-13:R3$$$V2.0)
Cc1ccccc1N1CCN(Cc2nc(Cc3ccccc3F)no2)CC1
O=c1cc(-c2ccc(O)cc2)oc2c(-c3cc(-c4cc(=O)c5c(O)cc(O)cc5o4)ccc3O)c(O)ccc12
O=C(CSc1nc(O)c(Cc2ccccc2)c(=O)[nH]1)Nc1nc2c(s1)CCCC2
CCOC(=O)C1=C(CN2CCc3ccccc32)NC(=O)NC1c1ccc(Cl)cc1 (stereo not given)
C=CCOC(=O)C(=C)C
COc1ccc(-c2ccc(C3C4C=CCCC4(C)C(=O)N3Cc3ccccc3)c(F)c2)cc1OC (stereo not given)
Cc1cccc(CNc2ccnc(-c3cccnc3)n2)c1
OCCC(O)CO (stereo not given)
C/C=C/c1ccc(OCC(O)CN2CCCCCCC2)c(OC)c1 (stereo not given)
Cc1ccc(N(C(=O)c2ccc(S(=O)(=O)N(C)C)cc2)C2C=CS(=O)(=O)C2)cc1 (stereo not given)
CC[C@H](C)[C@H](NC(=O)[C@H](CCCNC(=N)N)NC(=O)[C@H](CCCNC(=N)N)NC(=O)[C@H](CC(C)C)NC(=O)[C@H](Cc1ccccc1)NC(=O)CNC(=O)CNC(=O)[C@@H](N)Cc1ccc(O)cc1)C(=O)N[C@@H](CCCNC(=N)N)C(=O)N1CCC[C@H]1C(=O)N[C@@H](CCCCN)C(=O)N[C@@H](CC(C)C)C(=O)N[C@@H](CCCCN)C(=O)N[C@@H](Cc1c[nH]c2ccccc12)C(=O)N[C@@H](CC(=O)O)C(=O)N[C@@H](CC(N)=O)C(=O)N[C@@H](CCC(N)=O)C(=O)O
CC(C)=CCC[C@]1(C)[C@@H](CC=C(C)C)C[C@@]2(CC=C(C)C)C(=O)[C@]1(C(=O)C(C)C)C(=O)C(CC=C(C)C)=C2O
COC(=O)C(CC(C)C)NS(=O)(=O)c1cc(Br)ccc1Br (stereo not given)
